Drawing on PubChem BioAssay (EPA / NIEHS), this text covers outcome for 40 compounds.

Records with an inconclusive call do not appear. Active and inactive are the calls of the source. The calls were made as follows: active = hit-call score of the fitted dose curve at least 0.9, where 1 is the maximum; inconclusive = response in the unintended direction; inactive = score below 0.9.

This assay is described as follows: ATG_M_19_TRANS: Attagene TRANS-FACTORIAL HepG2 Assay for M19 Transcription Factor (Internal Marker) (AID 2282974). The following applies: HepG2 Attagene TRANS-FACTORIAL M19 internal marker reporter. Here is the method: ATG_TRANS is a cell-based, multiplexed-readout assay that uses HepG2, a human liver cell line, with measurements taken at 24 hours after chemical dosing in a 24-well plate.ATG_M_19_TRANS is one of 30 assay component(s) measured or calculated from the ATG_TRANS assay. It is designed to make measurements of mRNA induction, a form of inducible reporter, as detected with fluorescence intensity signals by Reverse transcription polymerase chain reaction (RT-PCR) and Capillary electrophoresis technology.Data from the assay component ATG_M_19_TRANS was analyzed into 1 assay endpoint. This assay endpoint, ATG_M_19_TRANS, was analyzed in the positive analysis fitting direction relative to DMSO as the negative control and baseline of activity. Using a type of inducible reporter, measures of mRNA for gain-of-signal activity can be used to understand the background control at the transcription factor-level as they relate to the gene . Furthermore, this assay endpoint can be referred to as a secondary readout, because this assay has produced multiple assay endpoints where this one serves a background control function. To generalize the intended target to other relatable targets, this assay endpoint is annotated to the background measurement intended target family, where the subfamily is internal marker.
Human liver HepG2 cells are transiently transfected with multiple reporter transcription units (MRTUs) in 6-well plates using FuGene 6 reagent (Roche; 3 ml FuGene/1 mg DNA). The MRTU constructs are regulated by a cis-regulating element (promoter). […] A major difference between the CIS and TRANS system is that in CIS activities of endogenous TFs are measured, whereas the TRANS assay evaluates changes in activities of exogenous, chimeric NR-Gal4 proteins. […] At the end of 24 hour incubation, total RNA was isolated using TriZol reagent (Invitrogen). The isolated RNA is then reverse-transcribed using oligo(dT) primer and Mo-MLV reverse transcriptase (Invitrogen) with DNAse I (Ambion) treatment for 30 min. The one-tenth of the produced cDNA was amplified by PCR using Taq DNA polymerase (Invitrogen) and two reporter sequence-specific primers. The PCR products were fluorescently labeled by primer extension with 6-arboxyfluorescein (6-FAM) 5'-labeled reporter sequence-specific primer (2 min at 95 C, 20 s at 68 C and 10 min at 72 C) and these products were digested with 5U of HpaI (New England Biolabs) for 2h at 37 C. The fragments were purified using Qiaquick PCR columns (Qiagen), analyzed on an ABI 3130xL genetic analyzer (Applied Biosystems) with peak positions identified by using a set of X-rhodamine (ROX)-labeled MapMarker1000 molecular weight standards (BioVentures). The raw capillary electrophoresis data was processed using Attagraph software (Attagene).
As for `CCCCCCCCCCCCc1ccccc1S(=O)(=O)O`, the outcome was inactive. Consider `CCc1ccc(CCOc2ccc(CC3SC(=O)NC3=O)cc2)nc1` (stereo not given), for which the compound was called inactive.

As for `COc1cc(CCC(=O)CC(=O)CCc2ccc(O)c(OC)c2)ccc1O`, the call was inactive. `O=C(O)c1ccccc1C(c1ccc(O)cc1)c1ccc(O)cc1`: the compound was classed as inactive. The result for `CCCCOCCO` reads “inactive”; that for `O=C1OC2(c3ccccc31)c1cc(Br)c(O)c(Br)c1Oc1c2cc(Br)c(O)c1Br`, “inactive”; that for `COc1ccc([N+](=O)[O-])cc1N`, “inactive”. The entry for `ClC1=C(Cl)C(Cl)(Cl)C(Cl)=C1Cl` is “inactive”; for `CC#C[C@]1(O)CC[C@H]2[C@@H]3CCC4=CC(=O)CCC4=C3[C@@H](c3ccc(N(C)C)cc3)C[C@@]21C` it is “inactive”; for `Oc1cc2ccccc2c2ccccc12` it is “inactive”.

With `CC1=C(/C=C/C(C)=C/C=C/C(C)=C/C(=O)O)C(C)(C)CCC1`, the compound was classed as inactive.

For the compound `CCCCCCCCCCCCCC[N+](C)(C)C`, the result was inactive. The entry for `CN(C)C=O` is “inactive”. The entry for `Nc1cccc2c(N)cccc12` is “inactive”. The result for `CCOC(=O)CC(O)(CC(=O)OCC)C(=O)OCC` reads “inactive”; that for `C[C@@H]1C[C@H]2[C@@H]3CCC4=CC(=O)C=C[C@]4(C)[C@@]3(F)[C@@H](O)C[C@]2(C)[C@@]1(O)C(=O)COP(=O)(O)O`, “inactive”. For the compound `CCCCCCCCC(=O)O`, the compound was called inactive. The result for `OCCC(F)(F)C(F)(F)C(F)(F)C(F)(F)C(F)(F)C(F)(F)C(F)(F)C(F)(F)F` reads “inactive”. The entry for `CCCCCCCCCCCCN1CCCC1=O` is “inactive”. The entry for `COCC(C)OCC(C)O` (stereo not given) is “inactive”; for `CCCCCCC(=O)O` it is “inactive”.

`CC(C)CCCCCCOC(=O)CCCCC(=O)OCCCCCCC(C)C`: the compound was classed as inactive. The result for `C#C[C@]1(O)CC[C@H]2[C@@H]3CCC4=CC(=O)CC[C@@H]4[C@H]3CC[C@@]21C` reads “inactive”; that for `CC(C)(C)c1cc(C(C)(C)C)c(O)c(C(C)(C)C)c1`, “inactive”; that for `OC1CCC(C2CCCCC2)CC1` (stereo not given), “inactive”. The result for `CCCCC(CC)COC(=O)CCCCC(=O)OCC(CC)CCCC` (stereo not given) reads “inactive”.

As to `CCC(C)(C)C1CCC(O)CC1` (stereo not given), the compound was classed as inactive. `O=C(O)Cc1cc(I)c(Oc2cc(I)c(O)c(I)c2)c(I)c1`: the compound was classed as inactive. For the compound `CC(=O)CC(C)(C)O`, the compound was called inactive. The entry for `CCCOC(=O)c1ccc(O)cc1` is “inactive”; for `NC(=O)N(O)[C@@H]1C=C[C@H](Oc2cccc(Oc3ccc(F)cc3)c2)C1` it is “inactive”.

Turning to `c1ccc2cc3c(ccc4ccccc43)cc2c1`, the outcome was inactive.

As for `COCC(C)O` (stereo not given), the result was inactive.

With `CCCOc1sc(C(=O)N2CCC(c3cc(CN)ccc3F)CC2)c(C)c1Br`, the outcome was inactive. On to `C=C(C)C(=O)OCCC(F)(F)C(F)(F)C(F)(F)C(F)(F)C(F)(F)C(F)(F)F`, for which the result was inactive.

Take `N#C[C@@H]1CC(F)(F)CN1C(=O)CNC1CC2CCC(C1)N2c1ncccn1` (stereo not given in full): the outcome was inactive. The result for `O=C(OCCOCCOC(=O)c1ccccc1)c1ccccc1` reads “inactive”. The result for `CC[C@H](c1ccc(O)cc1)[C@@H](CC)c1ccc(O)cc1` reads “inactive”. For the compound `NC(=O)N1C(=O)C(C(=O)c2cc(Cl)cs2)c2cc(F)c(Cl)cc21` (stereo not given), the call was inactive. The entry for `CC(O)C(=O)O` (stereo not given) is “inactive”.
